From the antibiotic and cytotoxicity screens of Wong et al. (2023) come the findings set out here.

About 500 (1.3%) of roughly 39,000 compounds were called active. The list comes from a sample in which actives are over-represented; it also holds similar structures and randomly drawn compounds.

The subject of this assay is S. aureus RN4220. The assay is described as follows: growth inhibition call (relative growth <= 0.2). The conditions noted are these: 50 µM.
Consider `Cc1cc(C2CCCCC2)n(O)c(=O)c1.NCCO`, for which the growth inhibition call was “active”.

As for `Cc1ccc(C(=O)N(CCCN)[C@@H](c2oc3cc(Cl)ccc3c(=O)c2Cc2ccccc2)C(C)C)cc1`, the growth inhibition call is “inactive”.

Turning to `CC[C@H]1OC(=O)[C@H](C)[C@@H](O[C@H]2C[C@@](C)(OC)[C@@H](O)[C@H](C)O2)[C@H](C)[C@@H](O[C@@H]2O[C@H](C)C[C@H](N(C)C)[C@H]2O)[C@](C)(O)C[C@@H](C)C(=O)[C@H](C)[C@@H](O)[C@]1(C)O`, the growth inhibition call is “active”. As to `COc1ccc(CN(C)C[C@@H]2Oc3ccc(NC(=O)Nc4ccc(C(F)(F)F)cc4)cc3C(=O)N([C@@H](C)CO)C[C@@H]2C)cc1`, the growth inhibition call is “inactive”. For `CCOC(=O)c1cc2c(c(-c3cccc(Br)c3)n1)[C@@H](CCO[Si](C)(C)C(C)(C)C)N(S(=O)(=O)C(C)(C)C)C2` the value was “inactive”.

With `O=C(c1cccnc1)N1C[C@H]2[C@@H](c3ccccc31)[C@H](CO)N2C(=O)CN1CCOCC1`, the growth inhibition call was “inactive”. For `COC12C(COC(N)=O)C3=C(C(=O)C(C)=C(N)C3=O)N1CC1NC12` (configuration not stated) the value was “active”. Under `Cc1ccccc1-c1cc(N2CCN(C)CC2)ncc1N(C)C(=O)C(C)(C)c1cc(C(F)(F)F)cc(C(F)(F)F)c1` stands “active”; under `CC(C)=CCC[C@]1(C)[C@@H](CC=C(C)C)C[C@]2(CC=C(C)C)C(=O)C(CC=C(C)C)=C(O)[C@@]1(C(=O)C(C)C)C2=O`, “active”; under `COc1ccc(S(=O)(=O)Nc2ccc3c(c2)C(=O)N([C@H](C)CO)C[C@@H](C)[C@H](CN(C)Cc2ccc(Cl)c(Cl)c2)OCCCC[C@H](C)O3)cc1`, “inactive”. As for `CCCCCCc1ccc(O)cc1O` [listing 2 of 2 here], the growth inhibition call was “active”.

As to `C[C@@H]1CN([C@H](C)CO)C(=O)c2cccc(NS(=O)(=O)c3ccc(F)cc3)c2O[C@H]1CN(C)S(=O)(=O)c1cccs1`, the growth inhibition call was “inactive”. For the molecule `CC(C)(C)OC(=O)C[C@@H]1CC=CC[C@@H](CC(=O)NCCO)C(=O)N[C@@H](Cc2ccccc2)COC1=O`, the growth inhibition call is “inactive”. Consider `O=C(CN1CCOCC1)N[C@H]1CC[C@H](CCNS(=O)(=O)c2ccccc2F)O[C@H]1CO`, for which the growth inhibition call was “inactive”. Turning to `CO[C@@H]1[C@@H](O[C@@H]2O[C@H](C)[C@@H](O[C@H]3C[C@@](C)(O)[C@@H](O)[C@H](C)O3)[C@H](N(C)C)[C@H]2O)[C@@H](CC=O)C[C@@H](C)[C@@H](O[C@H]2CC[C@H](N(C)C)[C@@H](C)O2)/C=C/C=C/CC(C)OC(=O)C[C@H]1OC(C)=O` (some centres not stated), the growth inhibition call was “inactive”. For `C[C@H](CO)N1C[C@H](C)[C@H](CN(C)S(C)(=O)=O)Oc2cc(C#Cc3ccc(F)cc3)ccc2S1(=O)=O`, the growth inhibition call was “inactive”. As to `COc1ccc(C2=N[C@H](c3ccc(Cl)cc3)[C@H](c3ccc(Cl)cc3)N2C(=O)N2CCNC(=O)C2)c(OC(C)C)c1`, the growth inhibition call was “inactive”.

Consider `C[C@@H]1CCCCO[C@H](CN(C)C)[C@H](C)CN([C@H](C)CO)C(=O)c2cc(NS(=O)(=O)c3cn(C)cn3)ccc2O1`, for which the growth inhibition call was “inactive”. Turning to `COc1cccc(S(=O)(=O)Nc2ccc3c(c2)[C@@H]2C[C@@H](CC(=O)NC4CCCCC4)O[C@@H](CO)[C@@H]2O3)c1`, the growth inhibition call was “inactive”.

As to `CC(C)CC#Cc1ccc2c(c1)O[C@H](CN(C)C(=O)Cc1cccnc1)[C@@H](C)CN([C@H](C)CO)S2(=O)=O`, the growth inhibition call was “inactive”. Take `CSCC[C@H](NC(=O)[C@H](Cc1c[nH]c2ccccc12)NC(=O)CNC(=O)[C@@H](NC(=O)[C@H](Cc1ccc(OS(=O)(=O)O)cc1)NC(=O)[C@H](CC(=O)O)NC(=O)[C@H](CCC(N)=O)NC(=O)[C@@H]1CCC(=O)N1)[C@@H](C)O)C(=O)N[C@@H](CC(=O)O)C(=O)N[C@@H](Cc1ccccc1)C(N)=O`: the growth inhibition call was “inactive”. Take `NNC(=O)c1ccccc1O`: the growth inhibition call is “inactive”. For the molecule `COc1ccc(-n2nc(CCC(=O)N(C)O)cc2-c2ccc(Cl)cc2)cc1`, the growth inhibition call was “inactive”. Under `COc1ccc(S(=O)(=O)N(C)C[C@@H]2Oc3c(NC(=O)NC(C)C)cccc3C(=O)N([C@@H](C)CO)C[C@@H]2C)cc1` stands “inactive”; under `C[C@H](CO)N1C[C@H](C)[C@H](CN(C)Cc2ccncc2)OCCCC[C@H](C)Oc2ccc(NC(=O)C3CCCCC3)cc2C1=O`, “inactive”; under `CCCCCCc1ccc(O)cc1O` [listing 1 of 2 here], “active”. With `Cc1ccc(S(=O)(=O)N(C)C[C@@H]2Oc3ccc(NS(=O)(=O)c4ccc(F)cc4)cc3CC(=O)N([C@H](C)CO)C[C@@H]2C)cc1`, the growth inhibition call is “inactive”. Regarding `COc1cccc2c1C(=O)c1c(O)c3c(c(O)c1C2=O)C[C@](O)(C(C)=O)C[C@H]3O[C@H]1C[C@@H](N)[C@@H](O)[C@@H](C)O1`, the growth inhibition call is “active”. For `CN[C@H]1CC[C@@H](c2ccc(Cl)c(Cl)c2)c2ccccc21`, the growth inhibition call is “inactive”.

`C[C@@H]1CN([C@@H](C)CO)C(=O)c2cc(NC(=O)Nc3ccc(C(F)(F)F)cc3)ccc2O[C@H]1CN(C)Cc1ccc(-c2ccccc2)cc1`: the growth inhibition call is “inactive”.

For `Cc1ccc(S(=O)(=O)Nc2cccc3c2O[C@H](CN(C)S(=O)(=O)c2cn(C)cn2)[C@@H](C)CN([C@H](C)CO)C3=O)cc1`, the growth inhibition call is “inactive”. For `C[C@H]1CN([C@@H](C)CO)C(=O)c2cccc(NC(=O)c3cnccn3)c2O[C@@H]1CN(C)Cc1ccncc1` the value was “inactive”; for `NC[C@@H]1O[C@H](C23CC4CC(CC(C4)C2)C3)Cc2c1ccc(O)c2O`, “active”; for `NNC(=O)COc1ccccc1`, “inactive”. As for `CO[C@@H]1CN(C)C(=O)c2cc(NC(=O)CC(F)(F)F)ccc2OC[C@@H](C)N(C(=O)C2CCOCC2)C[C@@H]1C`, the growth inhibition call is “inactive”.

For `C[C@H](CO)N1C[C@H](C)[C@H](CN(C)S(C)(=O)=O)Oc2ccc(NC(=O)Nc3ccc(F)cc3)cc2C1=O`, the growth inhibition call is “inactive”. Under `C[C@H](CO)N1C[C@H](C)[C@@H](CN(C)Cc2ccc(C(=O)Nc3ccccc3N)cc2)Oc2c(NC(=O)c3nc4ccccc4s3)cccc2C1=O` stands “inactive”; under `O=C(C[C@H]1CC[C@H]2[C@@H](COC[C@H](O)CN2C(=O)Nc2cc(Cl)cc(Cl)c2)O1)N1CCOCC1`, “inactive”; under `CC[C@H]1OC(=O)[C@H](C)[C@@H](O[C@H]2C[C@@](C)(OC)[C@@H](O)[C@H](C)O2)[C@H](C)[C@@H](O[C@@H]2O[C@H](C)C[C@H](N(C)C)[C@H]2O)[C@](C)(O)C[C@@H](C)CN(C)[C@H](C)[C@@H](O)[C@]1(C)O`, “inactive”. Consider `C[C@H](CO)N1C[C@H](C)[C@@H](CN(C)Cc2ccc(C(F)(F)F)cc2)OCCCC[C@H](C)Oc2ccc(NC(=O)c3ccncc3)cc2C1=O`, for which the growth inhibition call was “inactive”. As for `CC(=O)OC1(C(C)=O)CCC2C3C=C(C)C4=CC(=O)CCC4(C)C3CCC21C` (configuration not stated), the growth inhibition call is “inactive”. For `COc1ccccc1CNC(=O)C[C@H]1CC[C@@H]2[C@H](COC[C@@H](O)CN2C(=O)Nc2ccc(Cl)cc2)O1` the value was “active”.

Regarding `CS(=O)(=O)N1C[C@@H](O)COC[C@H]2O[C@H](CC(=O)NCc3ccccc3)CC[C@@H]21`, the growth inhibition call is “inactive”.

In the case of `C[C@@H]1CCCCO[C@@H](CN(C)C(=O)Nc2ccc(F)cc2)[C@H](C)CN([C@@H](C)CO)C(=O)c2cc(NC(=O)CCC(F)(F)F)ccc2O1`, the growth inhibition call was “inactive”. For `C[C@@H]1CN([C@H](C)CO)S(=O)(=O)c2ccc(C#CCN(C)C)cc2O[C@H]1CN(C)Cc1ccc2c(c1)OCO2` the value was “inactive”; for `CCOC(=O)c1cc2c(c(-c3ccccc3)n1)[C@@H](CCO[Si](C)(C)C(C)(C)C)N(S(=O)(=O)C(C)(C)C)C2`, “inactive”. For `C[C@H](CO)N1C[C@H](C)[C@@H](CN(C)Cc2ccncc2)Oc2c(NS(=O)(=O)c3cn(C)cn3)cccc2C1=O`, the growth inhibition call is “inactive”.
